# Measurements as given in PMC5700166.
# Where a chain is given by its changes, count along the chain named.
# Legend:
# Experiment in all cases: protein-binding microarray (PBM); PBM: ~300 nM protein, 6 mM HEPES pH 7.8, 80 mM KCl, 0.5 mM EDTA, 0.5 mM EGTA, 6% glycerol, 35 ng/ul poly-dIdC, 1% milk, 1 h, room temperature; Ap Aiptasia and Nv Nematostella (sea anemones) / Co Capsaspora / Aq Amphimedon (sponge) / Dm Drosophila / Hu human; RHD is the Rel homology domain; high values mean tight binding
# Conditions in all cases: dsDNA, one strand shown
# GST-Ap-NF-kB RHD = biological target: T1, GST-Ap-NF-kB RHD (Exaiptasia pallida (Aiptasia), UniProt A0A913YAJ5 2-422)
# T1 sequence: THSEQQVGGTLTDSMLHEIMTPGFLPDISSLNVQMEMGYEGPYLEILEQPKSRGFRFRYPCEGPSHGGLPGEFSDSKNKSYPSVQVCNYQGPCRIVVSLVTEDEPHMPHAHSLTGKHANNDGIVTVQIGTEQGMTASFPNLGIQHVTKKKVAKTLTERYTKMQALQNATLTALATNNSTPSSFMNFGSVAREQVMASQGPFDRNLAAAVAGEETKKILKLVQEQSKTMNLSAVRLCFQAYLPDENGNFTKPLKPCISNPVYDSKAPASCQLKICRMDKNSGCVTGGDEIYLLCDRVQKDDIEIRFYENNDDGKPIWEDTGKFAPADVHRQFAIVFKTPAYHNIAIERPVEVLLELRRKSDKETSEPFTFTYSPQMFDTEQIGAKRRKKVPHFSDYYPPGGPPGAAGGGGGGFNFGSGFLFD
# [1] = biological target: T2, GST-Nv-NF-kB (Cys allele) (Nematostella vectensis, UniProt E5G601 2-411)
# T2 sequence: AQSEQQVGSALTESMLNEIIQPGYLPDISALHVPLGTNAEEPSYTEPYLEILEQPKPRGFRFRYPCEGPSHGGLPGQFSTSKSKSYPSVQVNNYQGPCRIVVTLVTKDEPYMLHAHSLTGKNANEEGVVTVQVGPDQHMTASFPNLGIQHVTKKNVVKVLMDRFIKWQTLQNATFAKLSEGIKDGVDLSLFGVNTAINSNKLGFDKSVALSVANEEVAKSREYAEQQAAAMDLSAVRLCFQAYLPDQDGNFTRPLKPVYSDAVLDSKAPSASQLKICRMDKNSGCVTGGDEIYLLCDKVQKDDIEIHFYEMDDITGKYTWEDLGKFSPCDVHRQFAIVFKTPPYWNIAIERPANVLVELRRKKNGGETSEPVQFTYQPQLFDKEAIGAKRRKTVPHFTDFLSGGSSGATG
# [2] = biological target: T3, GST-Nv-NF-kB (Ser allele) (Nematostella vectensis, UniProt A7UNT2 2-411)
# T3 sequence: T2 sequence with Q21R, C66S, S207N, E215Q, V217A, E225K, A268E, D399E
# GST-Co-NF-kB = biological target: T4, GST-Co-NF-kB (Capsaspora owczarzaki, UniProt F1ARL5 200-546)
# T4 sequence: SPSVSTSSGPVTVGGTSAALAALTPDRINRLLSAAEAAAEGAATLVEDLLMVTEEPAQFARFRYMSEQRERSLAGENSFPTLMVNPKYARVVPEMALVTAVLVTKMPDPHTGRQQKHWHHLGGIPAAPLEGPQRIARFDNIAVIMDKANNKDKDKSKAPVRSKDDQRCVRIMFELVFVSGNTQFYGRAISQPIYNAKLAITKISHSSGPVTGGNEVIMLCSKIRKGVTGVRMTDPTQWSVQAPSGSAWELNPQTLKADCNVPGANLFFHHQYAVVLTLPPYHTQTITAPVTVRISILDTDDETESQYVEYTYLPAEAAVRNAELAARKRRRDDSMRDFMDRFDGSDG
# GST-Dm-Relish = biological target: T5, GST-Dm-Relish (Drosophila melanogaster, UniProt Q94527 99-473)
# T5 sequence: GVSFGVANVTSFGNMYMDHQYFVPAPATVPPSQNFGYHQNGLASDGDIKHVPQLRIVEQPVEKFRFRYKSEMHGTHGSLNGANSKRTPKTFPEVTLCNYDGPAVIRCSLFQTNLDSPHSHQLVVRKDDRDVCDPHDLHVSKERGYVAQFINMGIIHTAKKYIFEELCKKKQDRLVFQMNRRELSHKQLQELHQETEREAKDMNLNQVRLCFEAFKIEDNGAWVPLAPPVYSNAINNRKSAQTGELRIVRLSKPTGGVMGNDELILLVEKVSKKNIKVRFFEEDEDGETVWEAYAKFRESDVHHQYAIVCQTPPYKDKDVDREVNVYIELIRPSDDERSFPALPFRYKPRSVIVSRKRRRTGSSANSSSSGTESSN
# GST-Aq-NF-kB = biological target: T6, GST-Aq-NF-kB (Amphimedon queenslandica, UniProt A9Y5G7 2-389)
# T6 sequence: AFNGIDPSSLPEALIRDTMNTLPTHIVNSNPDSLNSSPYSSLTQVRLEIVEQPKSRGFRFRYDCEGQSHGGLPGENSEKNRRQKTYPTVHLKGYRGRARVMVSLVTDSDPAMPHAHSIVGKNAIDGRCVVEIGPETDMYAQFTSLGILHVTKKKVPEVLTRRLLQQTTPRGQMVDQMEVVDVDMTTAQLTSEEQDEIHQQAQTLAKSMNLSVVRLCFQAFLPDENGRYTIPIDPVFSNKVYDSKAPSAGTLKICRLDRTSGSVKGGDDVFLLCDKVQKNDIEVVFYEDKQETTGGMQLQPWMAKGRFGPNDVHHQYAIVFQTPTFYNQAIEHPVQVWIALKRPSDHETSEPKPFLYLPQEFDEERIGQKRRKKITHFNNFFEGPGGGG
# GST-Hu-p50 = GST-Hu-p50 (Homo sapiens, UniProt P19838 7-356)
# GST-Hu-p50, sequence (P19838 7-356): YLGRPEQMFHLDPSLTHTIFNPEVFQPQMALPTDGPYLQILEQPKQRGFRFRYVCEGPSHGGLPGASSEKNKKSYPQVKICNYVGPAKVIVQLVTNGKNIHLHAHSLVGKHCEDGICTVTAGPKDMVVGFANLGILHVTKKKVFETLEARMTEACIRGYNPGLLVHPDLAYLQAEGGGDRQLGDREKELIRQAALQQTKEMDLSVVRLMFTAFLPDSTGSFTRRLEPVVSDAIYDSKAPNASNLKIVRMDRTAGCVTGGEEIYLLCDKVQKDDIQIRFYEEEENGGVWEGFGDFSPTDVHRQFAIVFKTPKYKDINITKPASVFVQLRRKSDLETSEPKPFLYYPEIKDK
Sequence,binding signal (GST-Ap-NF-kB RHD),binding signal [1],binding signal [2],binding signal (GST-Co-NF-kB),binding signal (GST-Dm-Relish),binding signal (GST-Aq-NF-kB),binding signal (GST-Hu-p50)
CCGATTAACATCAGGGGGGATAATGATGTTAATCGGGTCTTGATTCGCTTGACGCTGCTG,5.8 z-score,4.93 z-score,5.26 z-score,7.17 z-score,4.67 z-score,4.72 z-score,5.14 z-score
CCGATTAACATCAAATTTCCCCGTGATGTTAATCGGGTCTTGATTCGCTTGACGCTGCTG,8.33 z-score,9.6 z-score,11.4 z-score,9.87 z-score,7.13 z-score,7.38 z-score,6.52 z-score
CCGATTAACATCAAATTTCCCCTTGATGTTAATCGGGTCTTGATTCGCTTGACGCTGCTG,8.8 z-score,10.8 z-score,13.2 z-score,7.98 z-score,7.38 z-score,8.06 z-score,7.51 z-score
CCGATTAACATCAAGGGGATTCCTGATGTTAATCGGGTCTTGATTCGCTTGACGCTGCTG,10.4 z-score,10.4 z-score,9.96 z-score,2.68 z-score,9.9 z-score,7.84 z-score,7.29 z-score
CCGATTAACATCAAAATTCCCTATGATGTTAATCGGGTCTTGATTCGCTTGACGCTGCTG,4.89 z-score,8.05 z-score,7.32 z-score,3.27 z-score,5.2 z-score,6.99 z-score,5.69 z-score
CCGATTAACATCAAGGGTTTCCCTGATGTTAATCGGGTCTTGATTCGCTTGACGCTGCTG,4.12 z-score,4.79 z-score,4.07 z-score,3.82 z-score,7.83 z-score,5.56 z-score,3.28 z-score
CCGATTAACATCAAAAGGGAATTTGATGTTAATCGGGTCTTGATTCGCTTGACGCTGCTG,3.2 z-score,6.76 z-score,7.17 z-score,1.41 z-score,4.25 z-score,4.96 z-score,5.13 z-score
CCGATTAACATCACAAATTCCCCTGATGTTAATCGGGTCTTGATTCGCTTGACGCTGCTG,9.44 z-score,10.9 z-score,12.6 z-score,8.68 z-score,8.67 z-score,8.11 z-score,7.34 z-score
CCGATTAACATCAGGATGCCCCCTGATGTTAATCGGGTCTTGATTCGCTTGACGCTGCTG,4.93 z-score,4.06 z-score,2.93 z-score,1.55 z-score,4.63 z-score,5.09 z-score,4.35 z-score
CCGATTAACATCAGGGGGTTCTATGATGTTAATCGGGTCTTGATTCGCTTGACGCTGCTG,7.12 z-score,5.57 z-score,6.75 z-score,2.36 z-score,6.97 z-score,5.33 z-score,5.89 z-score
CCGATTAACATCAAGGGGGTACCTGATGTTAATCGGGTCTTGATTCGCTTGACGCTGCTG,5.62 z-score,3.48 z-score,4.15 z-score,2.65 z-score,3.15 z-score,3.5 z-score,3.89 z-score
CCGATTAACATCAAAAATCCACCTGATGTTAATCGGGTCTTGATTCGCTTGACGCTGCTG,2.25 z-score,2.65 z-score,3.34 z-score,1.26 z-score,4.27 z-score,3.29 z-score,4.62 z-score
CCGATTAACATCAGGGGGTGCACTGATGTTAATCGGGTCTTGATTCGCTTGACGCTGCTG,3.65 z-score,2.71 z-score,3.9 z-score,2.55 z-score,6.6 z-score,4.95 z-score,4.23 z-score
CCGATTAACATCACCGTTTCCCCTGATGTTAATCGGGTCTTGATTCGCTTGACGCTGCTG,6.05 z-score,6.66 z-score,9.86 z-score,7.95 z-score,2.77 z-score,4.66 z-score,5.1 z-score
CCGATTAACATCAGAGATTCCCCTGATGTTAATCGGGTCTTGATTCGCTTGACGCTGCTG,8.42 z-score,9.61 z-score,10.1 z-score,6.66 z-score,6.36 z-score,7.04 z-score,6.76 z-score
CCGATTAACATCAAAAAGTCCCCTGATGTTAATCGGGTCTTGATTCGCTTGACGCTGCTG,9.45 z-score,10.8 z-score,11.1 z-score,5.57 z-score,10 z-score,8.93 z-score,7.85 z-score
CCGATTAACATCAATACTTCCCCTGATGTTAATCGGGTCTTGATTCGCTTGACGCTGCTG,5.61 z-score,7.52 z-score,9.37 z-score,6.89 z-score,7.81 z-score,5.35 z-score,6.19 z-score
CCGATTAACATCAAAATTTCCCATGATGTTAATCGGGTCTTGATTCGCTTGACGCTGCTG,3.99 z-score,6.36 z-score,6.16 z-score,5.2 z-score,4.56 z-score,5.77 z-score,4.79 z-score
CCGATTAACATCAAAGCTTTCCCTGATGTTAATCGGGTCTTGATTCGCTTGACGCTGCTG,2.54 z-score,4.28 z-score,4.2 z-score,3.59 z-score,1.47 z-score,4.07 z-score,3.46 z-score
CCGATTAACATCAGGGGGGCGCATGATGTTAATCGGGTCTTGATTCGCTTGACGCTGCTG,3.86 z-score,3.14 z-score,3.06 z-score,3.25 z-score,4.09 z-score,4.07 z-score,4.13 z-score
CCGATTAACATCACGGGAATTCCTGATGTTAATCGGGTCTTGATTCGCTTGACGCTGCTG,7.73 z-score,7.86 z-score,5.2 z-score,5.35 z-score,8.07 z-score,8.38 z-score,4.61 z-score
CCGATTAACATCAAAATTTACCCTGATGTTAATCGGGTCTTGATTCGCTTGACGCTGCTG,3.17 z-score,5.04 z-score,6.15 z-score,4.27 z-score,4.47 z-score,5.23 z-score,4.09 z-score
CCGATTAACATCAAGGGACCCCCTGATGTTAATCGGGTCTTGATTCGCTTGACGCTGCTG,5.77 z-score,3.16 z-score,3.36 z-score,2.03 z-score,7.64 z-score,4.72 z-score,3.57 z-score
CCGATTAACATCACGATTTCCCCTGATGTTAATCGGGTCTTGATTCGCTTGACGCTGCTG,7.82 z-score,7.92 z-score,10.8 z-score,8.64 z-score,5.06 z-score,5.72 z-score,6.24 z-score
